Assay results from ChEMBL document CHEMBL1157539, “Thousands of chemical starting points for antimalarial lead identification” (Nature, 2010).

System: Plasmodium falciparum
Assay: GSK_TCMDC: Inhibition of Plasmodium falciparum 3D7 in whole red blood cells, using parasite LDH activity as an index of growth. Test compounds present at 2uM
Format: functional

Question: How did the Inhibition turn out when `O=C(c1ccc([N+](=O)[O-])o1)N1CCC(Cc2ccc(C(F)(F)F)cc2)CC1` was run?
Answer: The Inhibition was 100%.

Question: For `FC(F)(F)c1ccc2[nH]c(-c3ccc(-c4ccc(CNCC5CCCO5)cc4)cc3)nc2c1.O=C(O)C(F)(F)F` (stereo not drawn), which Inhibition is on record?
Answer: Its Inhibition is 100%.

Question: With `Cc1cc(Nc2ccc(Cl)c(Cl)c2)n2nc(C)nc2n1` as the molecule, how does the Inhibition read?
Answer: Its Inhibition is 97%.

System: Plasmodium falciparum
Assay: GSK_TCMDC: Inhibition of Plasmodium falciparum Dd2 in whole red blood cells, using parasite LDH activity as an index of growth. Test compounds present at 2uM
Format: functional

Question: With `COc1cc2c(cc1OCCN1CCC(N3CCCCC3)CC1)N(C(=O)/C=C/c1ccccc1Cl)CC2` as the molecule, how does the Inhibition read?
Answer: Its Inhibition is 41%.

Question: Which Inhibition does the source give for `Cc1ccc(Nc2ccnc(Nc3ccc(F)c(Cl)c3)n2)cc1O.Cl` here?
Answer: The Inhibition was 52%.

Question: For `CN1CCCC(CN2CCN(Cc3ccc(-c4cccc(-c5nc6ccccc6[nH]5)c4)cc3)CC2)C1.O=C(O)C(F)(F)F` (stereo not drawn), which Inhibition is on record?
Answer: The Inhibition was 100%.

Question: Which Inhibition does the source give for `CCCc1cc(Cc2cnc(N)nc2N)cc(CC)c1O.Cl` here?
Answer: The Inhibition was 0%.

Question: Which Inhibition does the source give for `CN(C)c1ccc(CN2CCC(CNC(=O)c3cc(-c4ccccc4Cl)cs3)C2)cc1.O=C(O)C(F)(F)F` (stereo not drawn) here?
Answer: The Inhibition was 5%.

Question: `N#CCCN1CCN(Cc2cccc(-c3ccc(-c4nc5ccccc5[nH]4)cc3)c2)CC1.O=C(O)C(F)(F)F` was tested. Which Inhibition did it give?
Answer: The Inhibition was 20%.

Question: Which Inhibition does the source give for `COc1ccc2[nH]c(C)cc(=NN=Cc3ccc(F)cc3)c2c1` here?
Answer: The Inhibition was 99%.

Question: For `O=C(Nc1ccsc1)Nc1cccc(-c2cccc(-c3nc4cc(C(F)(F)F)ccc4[nH]3)c2)c1`, which Inhibition is on record?
Answer: The Inhibition was 100%.

Question: How did the Inhibition turn out when `O=C(Nc1cccc(-c2ccc(-c3nc4cc(C(F)(F)F)ccc4[nH]3)cc2)c1)c1ccoc1` was run?
Answer: Its Inhibition is 42%.

Question: Which Inhibition does the source give for `CCc1c(CCNCCCCCCNCCc2ccc(OC)c(OC)c2C)ccc(OC)c1OC.Cl` here?
Answer: The Inhibition was 1%.

Question: `O=C(NCCN1CCCC1)c1cccc(-c2ccc(-c3nc4cc(F)ccc4[nH]3)s2)c1` was tested. Which Inhibition did it give?
Answer: The Inhibition was 4%.

Question: For `Nc1nc(N)c2cc(Sc3ccc4ccccc4c3)ccc2n1`, which Inhibition is on record?
Answer: The Inhibition was 92%.

Question: Which Inhibition does the source give for `COc1ccc2nccc([C@@H](O)CN3CCC(NCC(=O)Nc4cc(F)cc(F)c4)CC3)c2n1.O=C(O)C(=O)O` here?
Answer: The Inhibition was 28%.

Question: With `COc1cc(CCCOc2c(N)nc(N)nc2N)cc(OC)c1OC` as the molecule, how does the Inhibition read?
Answer: The Inhibition was 0%.

Question: Which Inhibition does the source give for `O=C(NC1CCC(N2CCC(Cc3ccc(F)cc3)CC2)CC1)c1cc2ccccc2[nH]1` (stereo not drawn) here?
Answer: Its Inhibition is 39%.

Question: Which Inhibition does the source give for `Fc1cc(Cl)ccc1Nc1ccnc2cc(-c3scnc3CNCCN3CCOCC3)ccc12` here?
Answer: The Inhibition was 84%.

Question: How did the Inhibition turn out when `FC(F)(F)c1ccc2[nH]c(-c3ccc(-c4cccc(CNCCc5ccncc5)c4)s3)nc2c1.O=C(O)C(F)(F)F` was run?
Answer: The Inhibition was 95%.

Question: With `COCCCC1C(=O)OC2CCCC21` (stereo not drawn) as the molecule, how does the Inhibition read?
Answer: The Inhibition was 85%.

Question: `COc1cc2c(cc1NS(=O)(=O)c1ccc(OCc3ccc(Br)cc3)cc1)CCN(C1CCC1)CC2.Cl` was tested. Which Inhibition did it give?
Answer: The Inhibition was 30%.

Question: With `Cc1cc(CNCC2CCC(CNCCCc3ccccc3)CC2)ccc1O` (stereo not drawn) as the molecule, how does the Inhibition read?
Answer: Its Inhibition is 0%.

Question: Which Inhibition does the source give for `CCNc1cc(C(=O)N[C@@H](Cc2ccccc2)[C@H](O)CN[C@H](C)c2ccccc2)cc(N2CCCC2=O)c1` here?
Answer: The Inhibition was 99%.

Question: With `COc1ccc(CNCc2cccc(-c3csc(-c4nc5ccccc5[nH]4)c3)c2)cc1.O=C(O)C(F)(F)F` as the molecule, how does the Inhibition read?
Answer: The Inhibition was 22%.

Question: How did the Inhibition turn out when `Cc1csc2nc(-c3ccccn3)nc(Nc3ccncn3)c12.O=C(O)C(F)(F)F` was run?
Answer: Its Inhibition is 85%.

Question: For `Cc1cc(=NN=CC=Cc2ccccc2)c2ccc(F)cc2[nH]1`, which Inhibition is on record?
Answer: The Inhibition was 30%.

Question: How did the Inhibition turn out when `CCOC(=O)CCc1cc(F)c(F)c(OC[C@H](O)CNC(C)(C)C(O)c2ccc3ccccc3c2)c1.Cl` (stereo partly drawn) was run?
Answer: Its Inhibition is 92%.

Question: `CNc1ccc(CNCc2ccc(-c3ccc(-c4nc5cccc(C)c5[nH]4)s3)cc2)cc1.O=C(O)C(F)(F)F` was tested. Which Inhibition did it give?
Answer: Its Inhibition is 94%.

Question: With `COc1cc(Nc2nccc(Nc3ccc4c(C)n[nH]c4c3)n2)cc2ccccc12.Cl` as the molecule, how does the Inhibition read?
Answer: The Inhibition was 82%.

Question: `CN(C)Cc1ccc2nc(-c3cccc(Cc4cc(Cl)ccc4OCc4ccc(Cl)cc4F)n3)[nH]c2c1.Cl` was tested. Which Inhibition did it give?
Answer: The Inhibition was 26%.

Question: For `c1ccc(CN2CCC(Nc3ccc(-c4c[nH]nc4-c4ccccn4)nc3)CC2)cc1`, which Inhibition is on record?
Answer: Its Inhibition is 23%.

Question: How did the Inhibition turn out when `O=S(=O)(c1cccc(C(F)(F)F)c1)N1CCC(CO)(Cc2cccc(C(F)(F)F)c2)CC1` was run?
Answer: Its Inhibition is 79%.

Question: How did the Inhibition turn out when `CC(Cc1ccc(CN(CC(N)=O)Cc2ccc(CC(C)NCCc3cccc(Cl)c3)cc2)cc1)NCCc1cccc(Cl)c1.O=C(O)C(F)(F)F` (stereo not drawn) was run?
Answer: The Inhibition was 68%.

Question: How did the Inhibition turn out when `O=C(/C=C/c1ccc(Cl)c(Cl)c1)NCCCCCN1CCCN(C(=S)Nc2ccc(Cl)cc2)CC1` was run?
Answer: The Inhibition was 10%.

Question: Which Inhibition does the source give for `Oc1ccc2[nH]c(-c3cccc(F)c3)nc2c1CN1CCC(O)(c2ccccc2)CC1` here?
Answer: Its Inhibition is 72%.

Question: With `O=C(O)C(F)(F)F.O=c1[nH]ccc2nc(N[C@@H]3CCNC3)nc(Nc3cccc(S(=O)(=O)N4CCOCC4)c3)c12` as the molecule, how does the Inhibition read?
Answer: The Inhibition was 98%.

Question: Which Inhibition does the source give for `O=C(NCCCCN1CCC(c2ccc3ccccc3c2)CC1)c1ccc(NC(=O)c2ccc(Cl)cc2)cc1` here?
Answer: Its Inhibition is 93%.

Question: For `Cc1ccc(NC(=S)N2CCCN(CCCCCNC(=O)/C=C/c3ccc(Cl)c(Cl)c3)CC2)cc1Cl`, which Inhibition is on record?
Answer: Its Inhibition is 5%.

Question: Which Inhibition does the source give for `CCN(CC)CCN(Cc1ccc(-c2ccc(C(F)(F)F)cc2)cc1)C(=O)Cn1c(SCc2ccc(F)c(F)c2F)nc(=O)c2c1CCC2.O=C(O)C(O)C(O)C(=O)O` here?
Answer: Its Inhibition is 96%.

Question: `O=C(c1ccc([N+](=O)[O-])o1)N1CCC(Cc2ccc(C(F)(F)F)cc2)CC1` was tested. Which Inhibition did it give?
Answer: Its Inhibition is 99%.

Question: `FC(F)(F)c1ccc2[nH]c(-c3ccc(-c4ccc(CNCC5CCCO5)cc4)cc3)nc2c1.O=C(O)C(F)(F)F` (stereo not drawn) was tested. Which Inhibition did it give?
Answer: Its Inhibition is 100%.

Question: For `Cc1cc(Nc2ccc(Cl)c(Cl)c2)n2nc(C)nc2n1`, which Inhibition is on record?
Answer: Its Inhibition is 97%.
